Data: PubChem BioAssay (EPA / NIEHS)
Several values for one entry are separate records, joined by “and”; a condition that tells them apart may be missing. Equal entries are not always repeated. Results filed as inconclusive are left out. Some compounds were tested as several samples or in several runs, with calls that do not always agree. Activity calls are given as the source filed them. How the source made its calls, unless noted: active means hit-call score of the fitted dose curve at least 0.9, where 1 is the maximum; inactive means score below 0.9.

Tests used:
[1] = APR_HepG2_CellCycleArrest_1hr: Apredica 1-hour HepG2 Assay for Cell Cycle Arrest (AID 2282666); details: high-content imaging, actives raise or lower the signal
Procedure, shortened: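 HepG2 cells exposed for 1 h to 0.39–200 uM compound (0.5% DMSO). Fixed, Hoechst-stained nuclei imaged by ArrayScan; DNA content quantified by Cell Cycle analysis; bidirectional fit against DMSO.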

[2] = ACEA_ER_80hr: ACEA Biosciences xCELLigence Real-Time Cell Analysis on Estrogen Receptor Agonism for Proliferation (AID 2282667; active means hit-call score of the fitted dose curve at least 0.9, where 1 is the maximum); details: T47D proliferation, impedance (xCELLigence), 80 h
Procedure, shortened: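 Estrogen-driven proliferation is captured as electrode impedance in T47D cells 80 h after compound addition. Test articles ran at 8 concentrations, 1:4 dilutions from 100 uM final, in two replicate plates.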

[3] = APR_HepG2_MicrotubuleCSK_1hr: Apredica 1-hour HepG2 Assay for Microtubule CSK Stabilty (AID 2282669); details: HepG2 microtubule cytoskeleton imaging, actives raise or lower the signal
Procedure, shortened: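 HepG2 cells exposed 1 h to 0.39–200 uM compound (0.5% DMSO, duplicates), then formaldehyde-fixed, permeabilized and immunostained for alpha-tubulin with Hoechst nuclei. Imaged by ArrayScan high-content analysis; bidirectional fit versus DMSO.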

[4] = APR_HepG2_NuclearSize_1hr: Apredica 1-hour HepG2 Assay for Nuclear Size (AID 2282670); details: high-content imaging, actives raise or lower the signal
Procedure, shortened: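 HepG2 cells dosed 1 hr with 0.39–200 uM compound (0.5% DMSO), formaldehyde-fixed, Hoechst 33342-stained and imaged at 20x; nuclear diameter from nuclear stain, fitted bidirectionally against DMSO.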

[5] = APR_HepG2_MitoticArrest_1hr: Apredica 1-hour HepG2 Assay for Mitotic Arrest (AID 2282672); details: high-content imaging, actives raise or lower the signal
Procedure, shortened: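 HepG2 cells exposed 1 hr to compounds at 0.39–200 uM (0.5% v/v DMSO final), then fixed in 3.7% formaldehyde and immunostained for phospho-histone H3 with Hoechst 33342. Mitotic arrest scored by automated fluorescence imaging, fitted bidirectionally versus DMSO.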

[6] = APR_HepG2_MitoMembPot_1hr: Apredica 1-hour HepG2 Assay for Mitochondrial Membrane Potential (AID 2282675); details: imaging, actives raise or lower the signal
Procedure, shortened: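 HepG2 cells dosed 1 hour with 0.39–200 uM compound in duplicate, 0.5% DMSO final. MitoTracker Red CMXRos (250 nM, 30 min) loaded before formaldehyde fixation; fluorescence quantified by high-content imaging, bidirectional fitting versus DMSO.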

[7] = APR_HepG2_CellCycleArrest_24hr: Apredica 24-hour HepG2 Assay for Cell Cycle Arrest (AID 2282905); details: imaging, actives raise or lower the signal;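 further: cell cycle arrest scored as ratio of 2N to 4N nuclear DNA content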
Procedure, shortened: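 Compounds at 0.39–200 uM (0.5% DMSO) for 24 h, then fixed and Hoechst 33342 stained. Cell-cycle analysis of nuclear DNA content by high-content imaging, fitted bidirectionally versus DMSO.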

[8] = APR_HepG2_NuclearSize_24hr: Apredica 24-hour HepG2 Assay for Nuclear Size (AID 2282907); details: high-content imaging, actives raise or lower the signal
Procedure, shortened: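 HepG2 cells exposed 24 h to compounds at 0.39–200 uM (0.5% DMSO), fixed, Hoechst 33342 stained and imaged at 20x; nuclear diameter measured by automated image analysis, fitted bidirectionally against DMSO controls.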

[9] = APR_HepG2_CellLoss_24hr: Apredica 24-hour HepG2 Assay for Cell Loss (AID 2282908); details: high-content imaging;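 on AC50: fit in both directions so a hit may be cell loss or gain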
Procedure, shortened: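 HepG2 cells exposed 24 hr to 0.39–200 uM compound in duplicate at 0.5% v/v final DMSO. Cells fixed in 3.7% formaldehyde and Hoechst 33342-stained. Cell number came from nuclear imaging at 20x. Bidirectional fit versus DMSO.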

[10] = APR_HepG2_MicrotubuleCSK_24hr: Apredica 24-hour HepG2 Assay for Microtubule CSK Stabilty (AID 2282909); details: HepG2 microtubule cytoskeleton imaging, actives raise or lower the signal
Procedure, shortened: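 HepG2 cells were treated 24 hr with compound at 0.39–200 uM in duplicate (0.5% DMSO final), then fixed and permeabilized. Alpha-tubulin immunofluorescence was imaged by high-content microscopy, with bidirectional fitting against DMSO and taxol as positive control.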

[11] = APR_HepG2_MitoMembPot_24hr: Apredica 24-hour HepG2 Assay for Mitochondrial Membrane Potential (AID 2282911); details: imaging, actives raise or lower the signal
Procedure, shortened: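 Mitochondrial dye uptake (MitoTracker Red CMXRos, 250 nM, 30 min pre-fixation) in HepG2 after 24 hr compound exposure, 0.39–200 uM; ArrayScan images at 20x, activity fitted in both directions relative to DMSO.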

[12] = APR_HepG2_MitoMass_24hr: Apredica 24-hour HepG2 Assay for Mitochondrial Mass (AID 2282912); details: high-content imaging, actives raise or lower the signal
Procedure, shortened: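 HepG2 cells exposed 24 hr to 0.39–200 uM compound, 0.5% v/v DMSO, in duplicate. Stained before fixation with 250 nM MitoTracker Red CMXRos for 30 min, then imaged at 20x with Hoechst nuclei. Fitted in both directions against DMSO.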

[13] = APR_HepG2_p53Act_24hr: Apredica 24-hour HepG2 Assay for p53 Activation (AID 2282913); details: high-content imaging, actives raise or lower the signal;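 further: p53 protein immunofluorescence averaged per cell in HepG2 with Hoechst nuclei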
Procedure, shortened: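 Following 24 hr dosing of HepG2 at 0.39–200 uM, the cells undergo formaldehyde fixation, Triton permeabilization and multiplexed antibody labeling that includes p53 (Cy5). Signal from the imaging is referenced to DMSO solvent controls.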

[14] = APR_HepG2_CellCycleArrest_72hr: Apredica 72-hour HepG2 Assay for Cell Cycle Arrest (AID 2282914); details: high-content imaging, actives raise or lower the signal
Procedure, shortened: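 Using multiplexed high-content imaging, HepG2 nuclei stained with Hoechst 33342 (2 ug/mL) were analysed for DNA content after fixation and permeabilization. Treatment lasted 72 hr across 0.39–200 uM in duplicate with final DMSO 0.5% v/v; DMSO served as negative control.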

[15] = APR_HepG2_CellLoss_1hr: Apredica 1-hour HepG2 Assay for Cell Loss (AID 2282668); details: high-content imaging;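 further: curves fitted both ways against DMSO so gain or loss of cells counts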
Procedure, shortened: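 HepG2 cells were treated for 1 h with compound at 0.39–200 uM, in duplicate, in 0.5% DMSO. After formaldehyde fixation, Hoechst 33342-stained nuclei were imaged on an ArrayScan to count cells. Data were fitted bidirectionally versus DMSO.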

[16] = APR_HepG2_StressKinase_1hr: Apredica 1-hour HepG2 Assay for Stress Kinase (AID 2282906); details: HepG2 stress kinase (phospho-c-Jun) imaging, actives raise or lower the signal
Procedure, shortened: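 HepG2 cells dosed 0.39-200 uM (0.5% DMSO) for 1 h, then formaldehyde-fixed. Stress kinase read by phospho-c-Jun immunofluorescence using high-content imaging; bidirectional fit vs DMSO.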

[17] = APR_HepG2_MitoMass_1hr: Apredica 1-hour HepG2 Assay for Mitochondrial Mass (AID 2282674); details: high-content imaging, actives raise or lower the signal
Procedure, shortened: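 HepG2 cells dosed 1 hr with 0.39-200 uM compound (0.5% DMSO), duplicate wells. Mitochondria stained with 250 nM MitoTracker Red CMXRos for 30 min before formaldehyde fixation, imaged at 20x by ArrayScan; bidirectional fit versus DMSO.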

[18] = APR_HepG2_MitoticArrest_24hr: Apredica 24-hour HepG2 Assay for Mitotic Arrest (AID 2282910); details: high-content imaging, actives raise or lower the signal
Procedure, shortened: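 Compounds are dosed onto HepG2 cells across ten concentrations up to 200 uM for 24 hr. Cells are then fixed in 3.7% formaldehyde, permeabilised, and labelled for phospho-histone H3 and nuclei; images are scored by cell cycle analysis and fitted bidirectionally relative to DMSO.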

Measured: AC50

N#Cc1nn(-c2c(Cl)cc(C(F)(F)F)cc2Cl)c(N)c1S(=O)C(F)(F)F (centres undefined)
active: [6] 54.4 µM | [7] 50.9 µM | [9] 96.2 µM | [10] 87.2 µM | [14] 19.9 µM
not listed: [15] | [16] | [17] | [18]
inactive: all other assays above

COc1nc(C)nc(NC(=O)NS(=O)(=O)c2ccccc2CCC(F)(F)F)n1
not listed: [2] | [17] | [18]
inactive: all other assays above

CCCCNC(=O)n1c(NC(=O)OC)nc2ccccc21
active: [7] 22.7 µM | [9] 12.4 µM | [14] 17 µM
not listed: [15] | [16] | [17] | [18]
inactive: all other assays above

CCc1nn(C)c(C(=O)NCc2ccc(C(C)(C)C)cc2)c1Cl
active: [2] 18.3 nM | [9] 86.9 µM | [10] 19.8 µM
not listed: [15] | [16] | [17] | [18]
inactive: all other assays above

O=C(O)c1nc(Cl)ccc1Cl
not listed: [15] | [16] | [17] | [18]
inactive: all other assays above

CCOC(=O)CC(SP(=S)(OC)OC)C(=O)OCC (centres undefined)
not listed: [15] | [16] | [17] | [18]
inactive: all other assays above

CC(C)C1(C)N=C(c2nc3ccccc3cc2C(=O)O)NC1=O (centres undefined)
not listed: [15] | [16] | [17] | [18]
inactive: all other assays above

COc1cnc(OC)n2nc(NS(=O)(=O)c3c(OCC(F)F)cccc3C(F)(F)F)nc12
not listed: [15] | [17] | [18]
inactive: all other assays above

CCOP(=S)(OCC)SCn1c(=O)oc2cc(Cl)ccc21
active: [14] 85 µM
not listed: [15] | [16] | [17] | [18]
inactive: all other assays above

C=CC1(C)OC(=O)N(c2cc(Cl)cc(Cl)c2)C1=O (centres undefined)
not listed: [15] | [16] | [18]
inactive: all other assays above

COP(=S)(OC)Oc1nc(Cl)c(Cl)cc1Cl
not listed: [15] | [16]
inactive: all other assays above

CC(C)(C)c1ccc(CSc2cnn(C(C)(C)C)c(=O)c2Cl)cc1
active: [2] 4.06 nM | [7] 16.1 µM | [9] 2.58 µM | [14] 16.1 µM
not listed: [15] | [16] | [18]
inactive: all other assays above

CCCCNC(=O)OCC#CI
active: [5] 28.8 µM | [9] 2.6 µM and 6.77 µM | [10] 14.7 µM | [11] 119 µM and 41 µM
inactive: [1] | [3] | [4] | [5] | [6] | [7] | [8] | [10] | [18] | [12] | [13] | [14]

Oc1ccccc1-c1ccccc1
active: [7] 82.1 µM
not listed: [15] | [16] | [17] | [18]
inactive: all other assays above
